Potency estimated from few doses data for 4 compounds are collected here from article PMC11062922 (Nature Chemical Biology, 2023).

Where two headings read alike, the source gives them in different places.

Holding throughout (design): species or system human, MV4-11 + K-562 + COLO205 + SK-N-BE2 + OVCAR-8
One assay relates to ADRBK1. Particulars: read-out: apparent Kd, n = 1.
Another assay concerns AGPS. Particulars: read-out: apparent Kd; compound concentrations:100 nM and 1000 nM (sheet 'Samples'); n = 1.
The next assay concerns AKT1. As to conditions: read-out: apparent Kd; compound concentrations:100 nM and 1000 nM (sheet 'Samples'); n = 1.
For a further assay, the system named is AKT2. As to conditions: read-out: apparent Kd; compound concentrations:100 nM and 1000 nM (sheet 'Samples'); n = 1.
The test system of another assay is AKT3. As to conditions: read-out: apparent Kd; compound concentrations:100 nM and 1000 nM (sheet 'Samples'); n = 1.
A further assay has as its system CDK16. Particulars: read-out: apparent Kd; compound concentrations:100 nM and 1000 nM (sheet 'Samples'); n = 1.
The next assay relates to CDK17. Particulars: read-out: apparent Kd; compound concentrations:100 nM and 1000 nM (sheet 'Samples'); n = 1.
Another assay deals with T1, DJA1.
T1 construct: gene DNAJA1
Particulars: read-out: apparent Kd; compound concentrations:100 nM and 1000 nM (sheet 'Samples'); n = 1.

For a further assay, the system named is FLT3. Particulars: read-out: apparent Kd; compound concentrations:100 nM and 1000 nM (sheet 'Samples'); n = 1.
Another assay relates to ILK. As to conditions: read-out: apparent Kd; compound concentrations:100 nM and 1000 nM (sheet 'Samples'); n = 1.
In another assay the test system is MAP2K1. Particulars: read-out: apparent Kd, n = 1.
The test system of the next assay is MAP2K2. Particulars: read-out: apparent Kd; compound concentrations:100 nM and 1000 nM (sheet 'Samples'); n = 1.
Another assay relates to NNT. As to conditions: read-out: apparent Kd; compound concentrations:100 nM and 1000 nM (sheet 'Samples'); n = 1.
The subject of another assay is NQO1. Particulars: read-out: apparent Kd; compound concentrations:100 nM and 1000 nM (sheet 'Samples'); n = 1.
For a further assay, the system named is PDGFRB. Particulars: read-out: apparent Kd; compound concentrations:100 nM and 1000 nM (sheet 'Samples'); n = 1.
In the next assay the test system is PIP4K2C. As to conditions: read-out: apparent Kd; compound concentrations:100 nM and 1000 nM (sheet 'Samples'); n = 1.
Another assay concerns PRKAG1. Particulars: read-out: apparent Kd; compound concentrations:100 nM and 1000 nM (sheet 'Samples'); n = 1.
A further assay has as its system PRKAG2. As to conditions: read-out: apparent Kd; compound concentrations:100 nM and 1000 nM (sheet 'Samples'); n = 1.
For a further assay, the system named is PYGL. Particulars: read-out: apparent Kd; compound concentrations:100 nM and 1000 nM (sheet 'Samples'); n = 1.
The next assay deals with RIOK2. As to conditions: read-out: apparent Kd; compound concentrations:100 nM and 1000 nM (sheet 'Samples'); n = 1.
For a further assay, the system named is STK26. As to conditions: read-out: apparent Kd; compound concentrations:100 nM and 1000 nM (sheet 'Samples'); n = 1.
Another assay deals with VDAC3. Particulars: read-out: apparent Kd; compound concentrations:100 nM and 1000 nM (sheet 'Samples'); n = 1.
For the next assay, the system named is ADK. Particulars: read-out: apparent Kd; compound concentrations:100 nM and 1000 nM (sheet 'Samples'); n = 1.
The test system of another assay is CAMK2B. As to conditions: read-out: apparent Kd; compound concentrations:100 nM and 1000 nM (sheet 'Samples'); n = 1.
A further assay has as its system CAMK2D. Particulars: read-out: apparent Kd; compound concentrations:100 nM and 1000 nM (sheet 'Samples'); n = 1.
For the next assay, the system named is CSNK1G1. As to conditions: read-out: apparent Kd; compound concentrations:100 nM and 1000 nM (sheet 'Samples'); n = 1.
In a further assay the test system is EIF2AK1. As to conditions: read-out: apparent Kd; compound concentrations:100 nM and 1000 nM (sheet 'Samples'); n = 1.
The subject of another assay is ERN2. As to conditions: read-out: apparent Kd; compound concentrations:100 nM and 1000 nM (sheet 'Samples'); n = 1.
Another assay has as its system FN3KRP. Particulars: read-out: apparent Kd; compound concentrations:100 nM and 1000 nM (sheet 'Samples'); n = 1.
The next assay relates to FN3K. As to conditions: read-out: apparent Kd; compound concentrations:100 nM and 1000 nM (sheet 'Samples'); n = 1.
For another assay, the system named is ICK. Particulars: read-out: apparent Kd; compound concentrations:100 nM and 1000 nM (sheet 'Samples'); n = 1.
The test system of the next assay is LATS1. Particulars: read-out: apparent Kd; compound concentrations:100 nM and 1000 nM (sheet 'Samples'); n = 1.
The test system of a further assay is MAPK3. As to conditions: read-out: apparent Kd; compound concentrations:100 nM and 1000 nM (sheet 'Samples'); n = 1.
A further assay concerns NEK2. As to conditions: read-out: apparent Kd; compound concentrations:100 nM and 1000 nM (sheet 'Samples'); n = 1.
The next assay concerns NQO2. As to conditions: read-out: apparent Kd; compound concentrations:100 nM and 1000 nM (sheet 'Samples'); n = 1.
A further assay relates to NUAK1. Particulars: read-out: apparent Kd; compound concentrations:100 nM and 1000 nM (sheet 'Samples'); n = 1.
A further assay deals with PAK6. As to conditions: read-out: apparent Kd; compound concentrations:100 nM and 1000 nM (sheet 'Samples'); n = 1.
Another assay has as its system PBK. As to conditions: read-out: apparent Kd; compound concentrations:100 nM and 1000 nM (sheet 'Samples'); n = 1.
Another assay deals with PDXK. Particulars: read-out: apparent Kd; compound concentrations:100 nM and 1000 nM (sheet 'Samples'); n = 1.
Another assay relates to PFKP. As to conditions: read-out: apparent Kd; compound concentrations:100 nM and 1000 nM (sheet 'Samples'); n = 1.
For another assay, the system named is PRKX;PRKY. Particulars: read-out: apparent Kd; compound concentrations:100 nM and 1000 nM (sheet 'Samples'); n = 1.
In another assay the test system is TESK1. Particulars: read-out: apparent Kd; compound concentrations:100 nM and 1000 nM (sheet 'Samples'); n = 1.
The next assay deals with TP53RK. As to conditions: read-out: apparent Kd; compound concentrations:100 nM and 1000 nM (sheet 'Samples'); n = 1.
The subject of another assay is COX5A. As to conditions: read-out: apparent Kd; compound concentrations:100 nM and 1000 nM (sheet 'Samples'); n = 1.
A further assay relates to EPHA7. Particulars: read-out: apparent Kd; compound concentrations:100 nM and 1000 nM (sheet 'Samples'); n = 1.
The next assay has as its system PIK3CB. As to conditions: read-out: apparent Kd; compound concentrations:100 nM and 1000 nM (sheet 'Samples'); n = 1.
Setting [1] is: compound concentrations:100 nM and 1000 nM (sheet 'Samples').

Turning to `NS(=O)(=O)c1ccc(Nc2ncc(-c3ccccc3)o2)cc1` [GW572399X], the potency estimated from few doses is 1910 nM with ADRBK1 (setting [1]); 2050 nM with AGPS; 1960 nM in the assay with AKT1; 1970 nM in the assay with AKT2; 1560 nM in the assay with AKT3; 1760 nM in the assay with CDK16. The potency estimated from few doses in the assay on CDK17 was 2100 nM; in the assay on DJA1, 1310 nM; in the assay on FLT3, 164 nM; in the assay with ILK, 1870 nM; in the assay on MAP2K1 (setting [1]) it was 1420 nM; in the assay on MAP2K2 it was 1740 nM. In addition, the potency estimated from few doses with NNT is 1770 nM; in the assay on NQO1 it was 1900 nM; in the assay with PDGFRB, 1480 nM; in the assay on PIP4K2C it was 2290 nM; in the assay with PRKAG1 it was 1790 nM; with PRKAG2, 1380 nM. For the same compound, the potency estimated from few doses in the assay on PYGL is 1900 nM; in the assay on RIOK2, 2160 nM; in the assay with STK26, 1400 nM; in the assay on VDAC3 it was 1580 nM.
For `C[C@@H](c1ccccc1)[C@@H](C(=O)Nc1ccc(I)cc1F)N1C(=O)N[C@H](c2ccc(OC[C@H](O)CO)cc2)C1=O` [RO5068760-000], the potency estimated from few doses is 1000 nM in the assay with ADK; 544 nM in the assay with CAMK2B; 450 nM with CAMK2D; 2040 nM with CSNK1G1; 1390 nM in the assay on EIF2AK1; 1170 nM in the assay with ERN2. In addition, the potency estimated from few doses in the assay on FN3KRP is 959 nM; in the assay on FN3K, 1200 nM; in the assay with ICK, 1310 nM; with LATS1, 1760 nM; with MAP2K1 (compound concentrations: 100 nM and 1000 nM (sheet 'Samples'), CATDS: 0.123510753631687), 183 nM; in the assay with MAP2K2, 165 nM. For the same compound, the potency estimated from few doses in the assay on MAPK3 was 1330 nM; with NEK2 it was 1570 nM; in the assay with NQO2, 787 nM; in the assay on NUAK1, 1920 nM; in the assay with PAK6, 1730 nM; with PBK it was 2030 nM. The potency estimated from few doses in the assay with PDXK is 612 nM; with PFKP, 2220 nM; in the assay on PRKX;PRKY, 1130 nM; in the assay with TESK1, 543 nM; in the assay with TP53RK it was 1620 nM.
With `O=c1cc(N2CCOCC2)nc2n(Cc3ccccc3F)ccn12` [GSK2297428A], the potency estimated from few doses in the assay on ADRBK1 (setting [1]) was 1690 nM; in the assay on COX5A it was 1300 nM; with EPHA7 it was 1660 nM; in the assay with PIK3CB, 385 nM.
In the case of `COc1cc(Nc2ncc3c(C)nc(-c4cccc(C(F)(F)F)c4)n3n2)cc(OC)c1OC` [GW837331X], the potency estimated from few doses with ADRBK1 (compound concentrations: 100 nM and 1000 nM (sheet 'Samples'), CATDS: 1) was 2010 nM.
